Compounds without any hit were thinned out: in the full panel of roughly 83,000, 20% have a hit.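 Activity criterion: percent growth below 10, measured after cells in 96-well plates were exposed to a single compound concentration for 48 hours.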 Activity calls are given as the source filed them.
Each molecule was assayed on HL-60(TB) leukemia (assay: NCI-60 one-dose screen, 48 h (100 = growth as untreated, 0 = no growth, -100 = all killed)). Conditions: 10 µM unless noted.

| Structure (SMILES) | growth |
| --- | --- |
| CNCc1cccc2c1OCCOCCN(C)C(=O)CN(C)S(=O)(=O)c1ccc(cc1)-c1cnc(N)c(n1)C(=O)N2 | -32.9% (active) |
| O=S(=O)(NCl)c1ccccc1 | 99.8% (inactive) |
| COc1ccc(/C(=C\c2ccc3c(c2)OCO3)C(=O)Nc2nc3ccccc3s2)cc1 | 101% (inactive) |
| CC(C)C1CCC(C)C(O)C1 (stereo not given) | 103% (inactive) |
| COc1cc(/C=C/C(=O)c2cccnc2Nc2ccc(F)cc2)cc(OC)c1OC | 5.42% (active) |
| CCN(CC)CCCNCc1cc(-c2ccccc2)nc2cc(Cl)ccc12 | 14% (inactive) |
| CCN(CC)C(=O)CC1=C(C)/C(=C/c2[nH]c(-c3ccc[nH]3)cc2OC)N=C1C | 0.518% (active) |
| COc1cc2nc3cc([N+](=O)[O-])ccc3c(NCCNCC(C)(C)O)c2cc1OC | -12.8% (active) |
| O=C(CSc1nnc(-c2ccccc2)o1)Nc1ccc(C(=O)/C=C/c2ccccc2)cc1 | 71% (inactive) |
| O=C(CSc1nc2ccc([N+](=O)[O-])cc2[nH]1)Nc1ccc([N+](=O)[O-])cc1 | 12.7% (inactive) |
| Cc1cc2c(cc1C)[n+](Cc1ccc3ccccc3c1)cn2Cc1ccc2ccccc2c1 | -60% (active) |
| COc1cc(-c2nn(-c3ccc(Br)cc3)cc2CO)ccc1O | 74.8% (inactive) |
| NCCOc1ncccc1/C=C1\c2ccccc2-c2ccc(C(F)F)cc21 | -3.26% (active) |
| O=C1NC(=C(Cl)Cl)/C(=N\S(=O)(=O)NCc2ccccc2)N1 | 97% (inactive) |
| C=C1C(=O)O[C@H]2[C@H]1CC/C(COC(=O)c1ccc(Cl)nc1)=C\CC[C@@]1(C)O[C@@H]21 | -55.1% (active) |
| O=C(CI)NC(=O)NC(=O)NCc1ccccc1 | -10.5% (active) |
| COc1cc(/C=C/C(=O)c2ccc(F)cc2)ccc1OCCCCOc1ccc(/C=C/C(=O)c2c(C)nc3ccccc3c2C)cc1OC | 79.8% (inactive) |
| COc1ccc(CNC(=O)c2c(C)n([O-])c3cc(F)c(F)cc3[n+]2=O)cc1 | 101% (inactive) |
| CCCc1cc2c(=O)c(C(=O)OC)c[nH]c2cc1N(CC)CC | 91.6% (inactive) |
| Cc1ccc(NC(=O)c2cc(-c3nc4ccccc4s3)c(=O)n(NS(=O)(=O)c3ccc(Cl)cc3)c2N)cc1 | 101% (inactive) |

| Structure (SMILES) | growth |
| --- | --- |
| CC1CCN(C(=O)CSc2nc3sc4c(c3c(=O)[nH]2)CCCC4)CC1 | 102% (inactive) |
| COC(=O)[C@]1(C)CC[C@]2(C)CC[C@]3(C)C(=CC(=O)[C@@H]4[C@@]5(C)CCC(=O)NC(C)(C)[C@@H]5CC[C@]43C)[C@@H]2C1 | 1.31% [100 µM] (active) |
| CCOC(=O)c1c(C(=O)c2cn(C)c3ccc(Br)cc23)c(-c2cn(C)c3ccc(Br)cc23)n(NC(=O)OC(C)(C)C)c1C | 100% [100 µM] (inactive) |
| CCc1ccc(Oc2c(-c3ccc(OCc4ccc(Cl)cc4)cc3O)nn(C)c2C(F)(F)F)cc1 | -36.9% (active) |
| Cc1ccc(C)c2c1sc1nc(N3CCOCC3)c(C#N)c(=O)n12 | 93.4% (inactive) |
| CC(=O)c1cc2c(cc1F)C(C)(C)CCC2(C)C | 86.3% (inactive) |
| CCN(CC)CCOc1ccc(/C(=C(\C)c2ccc(OC)c(F)c2)c2ccc(Cl)cc2)cc1 | 68.6% (inactive) |
| N#CC(Cc1cccc2ccccc12)c1cc2ccccc2[nH]1 (stereo not given) | 96.4% (inactive) |
| CCCCCCCN(CCCCCCC)C(=N)c1ccc(OC)c2ccccc12 | -66.4% (active) |
| Clc1nn2c(Cn3cnc4c(NCc5ccccc5)ncnc43)nnc2c2ccccc12 | 23% (inactive) |
| NNc1cccc([N+](=O)[O-])c1 | 6.4% (active) |
| CCCCCCCCCCCCNCCCc1ccccc1 | 32.3% (inactive) |
| COc1ccc(CC(C)=C(c2ccc(OCCN3CCCCCC3)cc2)c2ccc(OCCN3CCCCCC3)cc2)cc1 | -59.8% (active) |
| CCCSc1ccc2nc(NC(=O)OC)[nH]c2c1 | 7.7% (active) |
| COc1cc2c(cc1O)CCN1C[C@@H](CC(C)C)[C@@H](O)C[C@@H]21 | 73.7% (inactive) |
| COc1cc2ncnc(Nc3ccc(F)c(Cl)c3)c2cc1NC(=O)/C=C/CN1CCCCC1 | -50.2% (active) |
| CCOC(=O)c1[nH]c2c(c1C)-c1[nH]c(=O)c(S(=O)(=O)c3ccccc3)cc1SC2 | 54.7% [100 µM] (inactive) |
| COc1ccc(C(=O)/C=C/c2c(C(F)(F)F)nc3sccn23)cc1OC | -35.6% (active) |
| Cc1cc(SCc2ccccc2)nc(N)n1 | 119% (inactive) |
| O=C(/C=C/C12c3ccccc3C(c3ccccc31)C1C(=O)NC(=O)C12)c1ccc(I)cc1 (stereo not given) | 6.86% (active) |
